Source: PubChem BioAssay AID652057 (Broad Institute, 2013)
The campaign covered roughly 1,400 compounds. About 1,000 (71%) were called active. No rule for the calls is given here. So high a share suggests a set chosen from earlier hits. Only a sample is shown. Entries with a potency or affinity are not part of this list.

Assay: inhibitors of HIV Env-driven cell fusion, dose response, cherry-pick (AID 652057)
Conditions: HeLa-JRFL Env/CEM21 cell fusion, luciferase; series mostly up to 35 µM; activity change, negative = inhibition: at the top concentration

Activity change, negative = inhibition, inactive:
COc1ccc(NC(=O)C(=O)NCC2CCCN2S(=O)(=O)c2cccs2)cc1 (configuration not stated) 38.8%
CNC[C@@H]1Oc2ccc(NS(C)(=O)=O)cc2CC(=O)N([C@H](C)CO)C[C@H]1C -5.06%
O=C(CCNC(=O)c1ccc(Br)cc1)NNC(=O)COc1ccccc1F 22.9%
O=C(C[C@@H]1C[C@@H]2c3cc(NC(=O)C4CCOCC4)ccc3O[C@@H]2[C@H](CO)O1)NCCc1ccccc1 20.6%
O=C(C[C@@H]1C[C@@H]2c3cc(NC(=O)C4CCOCC4)ccc3O[C@@H]2[C@H](CO)O1)NCc1ccccc1F 0.678%
O=C(NCc1ccccc1)c1ccc(C(=O)NCc2ccccc2)cc1 -1.36%
CN(C)C(=O)C[C@H]1C[C@@H]2c3cc(NC(=O)NC4CCCCC4)ccc3O[C@@H]2[C@H](CO)O1 -22.3%
Cc1ccccc1-n1c(=O)c2ccccc2n2cnnc12 26.1%
Cc1ccc(NS(=O)(=O)c2cc(C(=O)N(C)C3CCN(C)CC3)ccc2Cl)cc1Cl 22.2%
Cc1nc2ccc(NC(=O)c3cc(S(=O)(=O)N(C)c4ccccc4)ccc3Cl)cc2s1 -12.3%
Cc1ccc(-n2nc3c(c2NC(=O)c2ccco2)CS(=O)C3)cc1 (configuration not stated) 3.85%
O=C(CC1C(=O)NCCN1Cc1cccc(F)c1)NC1CCCCC1 (configuration not stated) 24%
CCN(CCn1cccn1)C(=O)CC1C(=O)NCCN1CCc1ccccc1 (configuration not stated) 49.2%
O=C(O)C[C@@H]1C=C[C@@H](NC(=O)Nc2ccccc2)[C@H](CO)O1 22.1%
COc1ccccc1S(=O)(=O)N[C@H]1CC[C@@H](CC(=O)N2CCN(C)CC2)O[C@H]1CO 11.3%
O=C(O)C[C@@H]1C=C[C@H](NC(=O)Nc2ccccc2)[C@H](CO)O1 38.8%
COc1ccccc1S(=O)(=O)N[C@H]1CC[C@H](CC(=O)N2CCN(C)CC2)O[C@H]1CO -7.18%
Nc1ccn([C@@H]2O[C@H](C(=O)NCc3ccc4c(c3)OCO4)[C@@H](O)[C@H]2O)c(=O)n1 6.02%
Cc1ccc(S(=O)(=O)N[C@@H]2CC[C@H](CCNC(=O)c3ccccc3F)O[C@H]2CO)cc1 -20.1%
CCN(C1CCCCC1)S(=O)(=O)c1ccc(S(=O)(=O)NCc2ccncc2)cc1 -32.3%
CCCC(=O)Nc1ccc2c(c1)OC[C@@H](C)N(C(=O)CN(C)C)C[C@H](C)[C@@H](OC)CN(C)C2=O -2.59%
CO[C@H]1CN(C)C(=O)c2ccc(NC(=O)Nc3cccc(F)c3)cc2OC[C@@H](C)N(C(C)=O)C[C@H]1C 0.366%
CO[C@H]1CN(C)C(=O)c2cc(NC(=O)C3CCOCC3)ccc2OC[C@H](C)N(Cc2nccs2)C[C@H]1C -5.78%
CCCC(=O)Nc1ccc2c(c1)OC[C@H](C)N(C(=O)CN(C)C)C[C@@H](C)[C@H](OC)CN(C)C2=O 13.4%
CO[C@H]1CN(C)C(=O)c2ccc(NC(=O)C3CC3)cc2OC[C@@H](C)N(C(C)=O)C[C@@H]1C -6.82%
CO[C@@H]1CN(C)C(=O)c2ccc(NS(C)(=O)=O)cc2OC[C@@H](C)N(C(=O)C2CCCCC2)C[C@H]1C 18.8%
CO[C@@H]1CN(C)C(=O)c2ccc(NC(C)=O)cc2OC[C@@H](C)N(Cc2cncnc2)C[C@@H]1C -15.1%
CO[C@H]1CN(C)C(=O)c2ccc(NC(=O)Nc3cccc(F)c3)cc2OC[C@H](C)NC[C@H]1C 16.9%
CCC(=O)Nc1ccc2c(c1)C(=O)N(C)C[C@@H](OC)[C@H](C)CN(C(=O)CC)[C@@H](C)CO2 32.1%
CCCC(=O)Nc1ccc2c(c1)OC[C@H](C)N(Cc1ccncc1)C[C@H](C)[C@H](OC)CN(C)C2=O -9.54%
N#Cc1ccc(CSc2nnc(COc3ccccc3)n2-c2ccccc2)cc1 -18%
Cc1ccc(S(=O)(=O)N(C)C[C@H]2Oc3ccc(NC(=O)Nc4cccc5ccccc45)cc3C(=O)N([C@H](C)CO)C[C@@H]2C)cc1 0.697%
